hcDAF12 agonist: activators of H. contortus DAF-12 nuclear receptor. HEK293 hcDAF-12 lit1-tk-luc reporter, luminescence; 0% DMSO, 100% Δ7-dafachronic acid. activation, % at 6.8 µM. 370,000 tested, 1.4% active. AID 652067;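 active = activation above the mean of all tested compounds plus 3 SD, cut at about 5.5% in these data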
DAX1 inh-1: inhibits human nuclear receptor DAX1. P51843. HEK293 Gal4-DAX1 luciferase reporter, luminescence. inhibition, % at 6.75 µM. 340,000 tested, 0.99% active. AID 504766;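 active = inhibition above the mean over all tested compounds plus 3 SD, cut at about 4.2% in these data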;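 also: inhibition shows as a rise in luminescence from relieved DAX1 repression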
Target sequence (P51843 207-470 limits assumed): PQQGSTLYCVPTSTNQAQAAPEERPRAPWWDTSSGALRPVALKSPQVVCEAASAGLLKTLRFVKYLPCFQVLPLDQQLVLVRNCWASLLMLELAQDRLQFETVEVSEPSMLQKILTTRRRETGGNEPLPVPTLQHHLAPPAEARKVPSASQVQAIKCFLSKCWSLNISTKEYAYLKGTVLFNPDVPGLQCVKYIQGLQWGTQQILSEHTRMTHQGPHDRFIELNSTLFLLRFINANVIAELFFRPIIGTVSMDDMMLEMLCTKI
DAX1 inh-2: inhibitors of DAX1 repression of SF-1 activated StAR promoter; HEK293T StAR-luciferase reporter, SF-1/DAX-1 repression relief; inhibition, % at 6.8 µM; 370,000 tested, 1.1% active; AID 652010;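 active = inhibition above the mean over all tested compounds plus 3 SD, cut at about 3.6% in these data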;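 also: higher inhibition means more luminescence from relief of DAX-1 repression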
PolyA inhibitor: yeast polyadenylation inhibition. activity score, % at 12 µM. 300,000 tested, 0.02% active. S. cerevisiae SKY197-pL101 polyadenylation reporter, beta-gal luminescence; efflux-impaired pdr1/pdr3 knockout yeast; score 100 = 6 SD above DMSO;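 active = lowest replicate activity score at least 50, where 100 means six control SD above control mean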;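 also: yeast exposed to compound for 9 h at 30 °C; higher score means more reporter readthrough which indicates perturbed polyadenylation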
ssDAF12 agonist: S. stercoralis DAF-12 activation, primary screen | HEK293 ssDAF-12/GRIP1 lit1-tk-luc reporter, luminescence; % of 3 µM dafachronic acid response | activation, % at 6.8 µM | 370,000 tested, 1% active;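 active = activation above the mean over all tested compounds plus 3 SD, cut at about 0.9% in these data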
hgDAF-12 ag: agonists of H. glycines DAF-12 nuclear receptor; activation, % at 6.8 µM; HEK293 GAL4-hgDAF12 UAS-luciferase reporter, agonist luminescence; normalized to butyrate control; 370,000 tested, 1.8% active;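 active = activation above a cutoff set at the mean of all screened compounds plus 3 SD, cut at about 10% in these data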
DAX1 conf: NR0B1 (human) inhibition, confirmation; shares compounds with DAX1 inh-2; 2,400 tested, 87% active; HEK293T StAR-promoter luciferase reporter, SF-1/DAX-1 repression; AID 652134; inhibition, % at 6.8 µM;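 active = inhibition above the average of every tested compound plus 3 SD, cut at about 3.8% in these data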;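 also: active compounds raise luminescence by relieving repression of the StAR reporter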
Target sequence (P51843 whole entry, looked up): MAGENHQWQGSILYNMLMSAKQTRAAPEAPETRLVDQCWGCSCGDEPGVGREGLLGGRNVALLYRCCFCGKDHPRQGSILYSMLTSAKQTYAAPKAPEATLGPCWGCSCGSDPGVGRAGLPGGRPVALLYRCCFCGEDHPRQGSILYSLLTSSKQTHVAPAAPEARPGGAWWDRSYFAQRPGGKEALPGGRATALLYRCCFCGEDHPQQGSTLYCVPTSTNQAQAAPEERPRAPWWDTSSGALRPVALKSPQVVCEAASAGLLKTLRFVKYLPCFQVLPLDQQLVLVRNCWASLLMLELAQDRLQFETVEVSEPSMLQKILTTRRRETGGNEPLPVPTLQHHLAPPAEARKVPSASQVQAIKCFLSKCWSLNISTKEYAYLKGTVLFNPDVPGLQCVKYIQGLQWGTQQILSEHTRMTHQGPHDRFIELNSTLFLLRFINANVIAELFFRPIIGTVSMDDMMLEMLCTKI
SF1 AF2mut Luc: nonselective inhibitor or artifact in SF-1 mutant DAX1 counter-screen | AID 652136 | inhibition, % at 6.8 µM | HEK293 StAR-luciferase, SF-1 AF2 mutant, luminescence | shares compounds with DAX1 inh-2 | 2,400 tested, 78% active;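 active = inhibition above the mean of all tested compounds plus 3 SD, cut at about 3% in these data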
Of the large screens only hits and unclear results are named; the others gave an inactive call (follow-up assays come after a bar, where shown). Only some compounds are listed: those with a hit (about 4.1% of all), similar ones and a draw of the others.

CCOC(=O)N1CCN(C(=O)COc2cc(=O)n(C)c3ccccc23)CC1	none
Cc1ccc(CSCC(=O)Nc2ccc3c(c2)OCO3)cc1	none
Nc1cc2[nH]c(=O)c3ccccc3c2cc1[N+](=O)[O-]	DAX1 inh-2 5.4 (no result: PolyA inhibitor) | DAX1 conf inactive | SF1 AF2mut Luc inactive
C=CCN1CC(COCCCC)Oc2ccc(Cl)cc2S1(=O)=O (stereo not given)	none (no result: DAX1 inh-1, PolyA inhibitor)
Cc1nnc(NC(=O)c2nc(S(=O)(=O)Cc3ccccc3)ncc2Cl)s1	DAX1 inh-2 5.6 | DAX1 conf inactive | SF1 AF2mut Luc inactive
COc1ccccc1C(O)Cc1nc2ccccc2n1C (stereo not given)	none
Cc1ccc(N/C=C/c2onc(C)c2[N+](=O)[O-])cc1	DAX1 inh-1 5.6
O=C(/C=C/c1ccc(Cl)c(Cl)c1)Nc1cccnc1	none
CCOC(=O)[C@]12CCCC3=C1N(CCC3)C(=O)[C@@H](CC(=O)NCc1ccc(C)o1)C2	none (no result: DAX1 inh-1, PolyA inhibitor)
Cc1ccc(O)c(N=Nc2ccccc2)n1	DAX1 inh-2 5.6, hgDAF-12 ag 12 | DAX1 conf 10 | SF1 AF2mut Luc 6.5
CC1(C2CC2)NC(=O)N(CC(=O)N2CCN(c3ccccc3)CC2)C1=O (stereo not given)	DAX1 inh-2 6.7 (no result: PolyA inhibitor) | DAX1 conf inactive | SF1 AF2mut Luc inactive
CC1CCC(NC(=O)c2cc(Cl)nc3ccccc23)CC1 (stereo not given)	DAX1 inh-2 4.6 (no result: PolyA inhibitor) | DAX1 conf 6.0 | SF1 AF2mut Luc 4.3
CC(=O)Nc1nnc(SCC(=O)NC2CCCC2)s1	none
COc1ccc(CN2CCCC(N3CCN(c4cccc(Cl)c4)CC3)C2)cc1OC (stereo not given)	none
Cc1cc(C(=O)Nc2ccc3c(c2)OCO3)no1	DAX1 inh-2 7.8 | DAX1 conf 9.1 | SF1 AF2mut Luc 7.5
NNC(=O)c1csc(COc2cc(Cl)cc(Cl)c2)n1	none (no result: DAX1 inh-1)
Fc1cccc(Cc2c(-c3ccccc3)nc3ccc(Cl)cn23)c1	DAX1 inh-2 4.6 (no result: DAX1 inh-1, PolyA inhibitor) | DAX1 conf inactive | SF1 AF2mut Luc inactive
CC1CCC(NC(=O)c2cc3ccccc3cc2O)CC1 (stereo not given)	DAX1 inh-2 8.0 (no result: PolyA inhibitor) | DAX1 conf 10 | SF1 AF2mut Luc 6.7
COc1ccccc1OCc1cc(C(=O)N(C)CCC2CCCCO2)no1 (stereo not given)	DAX1 inh-2 5.0, hgDAF-12 ag 11 | DAX1 conf 7.1 | SF1 AF2mut Luc inactive
CCc1ccc(CSc2nccn2-c2ccccc2)cc1	none
CCCn1c(=O)c(C(=O)Nc2cccc(C)c2)c(O)c2ccccc21	none
CC(=O)Nc1nnc(COc2ccc(Cl)cc2)s1	DAX1 inh-2 5.5, hgDAF-12 ag 12.8 | DAX1 conf 6.2 | SF1 AF2mut Luc 3.0
CC1CCN(CCCCOc2ccc(Cl)cc2)CC1	none (no result: hcDAF12 agonist, DAX1 inh-2, ssDAF12 agonist, hgDAF-12 ag)
COc1ccc(C(=O)Nc2nnc(SCC(=O)NC3CCCC3)s2)c(OC)c1	DAX1 inh-2 10, ssDAF12 agonist 2.3, hgDAF-12 ag 11 | DAX1 conf 8.4 | SF1 AF2mut Luc inactive
CC(C)Oc1ccc(S(=O)(=O)N2CCCCC2)cc1NC(=O)CN1C(=O)NC(C)(C2CC2)C1=O (stereo not given)	DAX1 inh-2 4.7 (no result: PolyA inhibitor) | DAX1 conf inactive | SF1 AF2mut Luc inactive
Cc1ccc(NC(=O)CCCNC(=O)c2ccc(Cl)cc2)c(O)c1	hcDAF12 agonist 6.4, DAX1 inh-2 5.3 | DAX1 conf 4.1 | SF1 AF2mut Luc 3.7
CCN=C1NC(c2ccc(C(F)(F)F)cc2)C(C(=O)OC)=C(C)N1Cc1ccccc1C(F)(F)F (stereo not given)	none (no result: DAX1 inh-1, PolyA inhibitor)
Cc1cccc(C)c1-n1nnnc1C1c2ccccc2C(=O)N1C1CC1 (stereo not given)	DAX1 inh-2 4.9 (no result: DAX1 inh-1, PolyA inhibitor) | DAX1 conf inactive | SF1 AF2mut Luc inactive
Cc1cc(C)c2nc(SCC(=O)N3CC(=O)Nc4ccccc43)c(C#N)cc2c1	DAX1 inh-2 4.8 | DAX1 conf 10.5 | SF1 AF2mut Luc inactive
Cc1ccc(C(=O)NCc2ccc(F)cc2)s1	none
COc1ccc(C(CNC(=O)c2ccc(C)c(S(=O)(=O)Nc3ccccc3OC)c2)N2CCCC2)cc1 (stereo not given)	DAX1 inh-2 5.3 | DAX1 conf 6.2 | SF1 AF2mut Luc 5.3
COc1ccc(-c2sc3ccccc3c2-c2ccc(OC)cc2F)cc1	DAX1 inh-2 5.3 (no result: DAX1 inh-1, PolyA inhibitor) | DAX1 conf inactive | SF1 AF2mut Luc inactive
Nn1c(SCC(=O)N2CCOCC2)nnc1-c1cc(-c2ccc(Cl)cc2)n[nH]1	none (no result: DAX1 inh-1, PolyA inhibitor)
COC(=O)c1cc2c(c3c4cc(F)ccc4n(S(=O)(=O)c4ccc(C)cc4)c13)C(=O)N(Cc1ccccc1)C2	none (no result: DAX1 inh-1, PolyA inhibitor)
Cc1ccc(N/N=C(\C#N)C(N)=S)cc1C	none
Clc1cccc(-c2nc3ccc(Br)cn3c2Cc2ccccc2)c1	DAX1 inh-2 6.7 (no result: DAX1 inh-1, PolyA inhibitor) | DAX1 conf 4.6 | SF1 AF2mut Luc inactive
O=[N+]([O-])c1ccc(F)cc1OCc1nc(-c2cccs2)no1	hcDAF12 agonist 6.1, DAX1 inh-2 6.9, ssDAF12 agonist 1.1, hgDAF-12 ag 12.0 | DAX1 conf 8.7 | SF1 AF2mut Luc 4.8
CCCC[C@H]1C2CC(OC(=O)Nc3ccccc3C(F)(F)F)C(C2)[C@H]2CCCCN21 (stereo not given in full)	none (no result: DAX1 inh-1, PolyA inhibitor)
CS(=O)(=O)c1ccc(-c2nn[nH]n2)cc1	none
CCCCC[C@@H](C)N1C[C@H](COCc2ccccc2)Oc2cc(N3CCC[C@@H]3COC)ccc2S1(=O)=O	DAX1 inh-2 5.1 (no result: DAX1 inh-1, PolyA inhibitor) | DAX1 conf 5.7 | SF1 AF2mut Luc 4.3
COc1ccc(NC(=O)C2=Cc3ccccc3OC2)cc1	hcDAF12 agonist 5.8, DAX1 inh-2 8.0, ssDAF12 agonist 1.2, hgDAF-12 ag 17.9 | DAX1 conf 17.6 | SF1 AF2mut Luc 8.2
CCC1(O)CC2CN(CCc3c([nH]c4ccccc34)C(C(=O)OC)(c3cc4c(cc3OC)N(C=O)C3C(O)(C(=O)OC)C(OC(C)=O)C5(CC)C=CCN6CCC43C65)C2)C1 (stereo not given)	DAX1 inh-2 5.2 (no result: PolyA inhibitor) | DAX1 conf 21 | SF1 AF2mut Luc inactive
O=C(Nc1nc2ncccn2c1-c1ccc(C(F)(F)F)cc1)c1ccc(F)cc1	none (no result: DAX1 inh-1, PolyA inhibitor)
Cc1ccc2c(c1)-c1nc3ccccc3cc1C2=NC1CCCCC1	hcDAF12 agonist 13, DAX1 inh-2 4.8, ssDAF12 agonist 1.6, hgDAF-12 ag 19 (no result: PolyA inhibitor) | DAX1 conf 4.0 | SF1 AF2mut Luc inactive

Compound activity from PubChem.
